USP30 inh: inhibitors of human USP30 deubiquitinase. 47,000 compounds, 5.3% hits. inhibition, % at 25 µM. purified USP30, Ub-rhodamine cleavage fluorescence. Q70CQ3. AID 1645860
USP10 block: inhibitors of human USP10 deubiquitinase. Q14694. purified USP10, Ub-rhodamine fluorescence, 60 min. inhibition, % at 20 µM. 47,000 compounds, 1.1% hits. AID 1645856
USP28 block: blocks human USP28 ubiquitin-rhodamine cleavage. Q96RU2. purified USP28, Ub-rhodamine cleavage fluorescence, 30 min. inhibition, % at 25 µM. 47,000 compounds, 3% hits. AID 1645857
Target sequence (Q96RU2 whole entry, looked up): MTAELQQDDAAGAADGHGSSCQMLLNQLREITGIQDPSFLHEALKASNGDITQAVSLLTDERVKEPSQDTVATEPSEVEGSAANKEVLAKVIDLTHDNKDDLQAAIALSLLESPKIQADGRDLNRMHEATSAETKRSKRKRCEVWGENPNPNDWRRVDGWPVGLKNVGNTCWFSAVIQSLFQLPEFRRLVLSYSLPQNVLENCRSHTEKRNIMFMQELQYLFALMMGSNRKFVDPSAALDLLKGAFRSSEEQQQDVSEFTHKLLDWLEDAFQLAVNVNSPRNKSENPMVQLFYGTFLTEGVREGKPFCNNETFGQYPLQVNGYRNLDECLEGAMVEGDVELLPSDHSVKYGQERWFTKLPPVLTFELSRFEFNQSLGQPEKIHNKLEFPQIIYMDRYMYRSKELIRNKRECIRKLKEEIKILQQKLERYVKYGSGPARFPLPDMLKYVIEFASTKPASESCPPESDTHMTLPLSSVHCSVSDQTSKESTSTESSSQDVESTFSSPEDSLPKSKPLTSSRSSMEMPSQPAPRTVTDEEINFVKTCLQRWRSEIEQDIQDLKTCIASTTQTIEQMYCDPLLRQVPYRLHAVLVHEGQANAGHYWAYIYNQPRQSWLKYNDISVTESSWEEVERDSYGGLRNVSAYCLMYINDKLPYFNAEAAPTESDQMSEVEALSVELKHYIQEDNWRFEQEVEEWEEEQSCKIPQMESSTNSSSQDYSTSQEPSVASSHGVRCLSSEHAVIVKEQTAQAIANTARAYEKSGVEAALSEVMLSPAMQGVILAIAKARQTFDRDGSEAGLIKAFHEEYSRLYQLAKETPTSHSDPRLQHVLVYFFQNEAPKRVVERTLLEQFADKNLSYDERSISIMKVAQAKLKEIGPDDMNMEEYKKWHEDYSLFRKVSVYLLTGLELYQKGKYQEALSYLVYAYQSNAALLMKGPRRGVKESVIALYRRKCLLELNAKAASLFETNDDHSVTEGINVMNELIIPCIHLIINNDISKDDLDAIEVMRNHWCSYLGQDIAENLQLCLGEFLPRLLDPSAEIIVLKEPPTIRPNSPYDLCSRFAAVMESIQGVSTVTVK
USP17 block: human USP17-like deubiquitinase inhibition; A8MUK1; purified USP17, Ub-rhodamine cleavage fluorescence, 3 h; inhibition, % at 50 µM; 47,000 compounds, 6.5% hits
USP8 block: human USP8 deubiquitinase inhibition; P40818; purified USP8, Ub-rhodamine cleavage fluorescence, 30 min; inhibition, % at 20 µM; 47,000 compounds, 4.2% hits; AID 1645853
* hit, by the source's call; x = no result shown. Sampled rows, rich in hits. Any-hit rate of the full collection: about 14%. Rule as the data show it: active = inhibition above about 30%; inactive = the rest.

SMILES	USP30 inh	USP10 block	USP28 block	USP17 block	USP8 block
Cc1cc(NS(=O)(=O)c2ccc(NC(=O)c3ccc4nccnc4c3)cc2)no1	2.0	3.2	22.6	-9.3	-45.2
CCOc1ccc(NC(=O)CSc2nc3ncc(Br)cc3[nH]2)cc1	-34.4	16.3	-25.4	-20.0	7.6
CC1O[C@@H](c2ccc3c(c2O)C(=O)C2=C(C3=O)[C@@]3(O)C(=O)C(O)[C@](C)(O)C[C@@]3(O)C=C2)CC[C@@H]1OC(=O)/C=C/C=C/C=C/[C@@H]1O[C@@](C)(C(=O)O)O[C@H]1C (some centres not stated)	-106.1	-5.1	48.4*	48.4*	-79.0
COc1cc(C(=O)Cn2c(=O)n(C)c3ccccc32)cc(OC)c1OC	-8.6	-2.1	0.0	-6.0	-6.2
NC(=O)C[n+]1ccn2c(Nc3ccccc3)c(-c3ccccc3O)nc2c1	-65.3	-1.5	-5.6	16.3	72.5*
COc1ccc(CC(=O)NC2CCN(c3ccc(C)cc3)C2=O)cc1 (configuration not stated)	17.4	2.6	16.3	38.2*	-3.5
COc1ccc(-c2csc(-c3nnn(-c4cc(OC)cc(OC)c4)c3N)n2)cc1	-29.2	-2.7	-5.8	-15.0	-4.0
Oc1ccc(-c2nc3c4cnn(-c5ccc(Cl)cc5)c4ncn3n2)cc1	x	-0.6	x	32.3*	-7.0
CCCC(=O)Nc1ccc2c(c1)nc(CCN1CCN(C)CC1)n2C	0.3	0.8	8.2	6.7	2.6
COc1ccc(-c2cc(C(F)F)n3ncc(C(=O)NCC4CCCO4)c3n2)cc1 (configuration not stated)	x	-3.8	x	33.5*	0.1
Cc1ccc(CNC(=O)Cn2c(=O)c3sccc3n(CC(=O)Nc3ccc(Br)cc3)c2=O)cc1	25.6	2.8	10.3	10.1	23.1
NC(=O)c1cccc(NS(=O)(=O)c2ccccc2)c1	-1.4	2.0	-14.6	-8.8	2.4
COc1cc(C2CC(=O)Nc3c2ccc2ccccc32)ccc1OCCO (configuration not stated)	9.9	1.7	16.4	3.2	0.8
O=C(Nc1cc(=O)[nH]c2nc(Cc3ccccc3)nn12)c1ccco1	-241.7	-2.7	-70.2	-124.7	48.4*
O=C(CCn1c(=O)c2ccccc2n(CC(=O)Nc2ccc3c(c2)OCCO3)c1=O)NCCc1ccccc1	3.8	20.8	-2.0	48.5*	5.9
CN(Cc1ccccc1)S(=O)(=O)c1ccc(N2CCCCS2(=O)=O)cc1	x	1.3	x	37.0*	3.8
Cc1ccc(CNC(=O)CCc2nc3c(C)nn(-c4ccccc4)c3n(C)c2=O)cc1	-2.2	-2.7	-1.0	-1.8	-15.2
O=C(Nc1ccc2c(c1)OCO2)C1[C@@H]2C(=O)N(c3ccccc3)C(=O)[C@@H]2[C@H]2c3ccccc3C=CN12 (some centres not stated)	-255.4	-4.9	-19.6	11.5	49.2*
CC(=O)c1ccc(NS(=O)(=O)c2cc(C)cc3c2OCCN3C)cc1	-5.8	0.0	-5.4	-10.1	-1.6
Cc1cc(N2CCN(C)CC2)n2nc(CN3CCCCC3C)nc2n1 (configuration not stated)	-18.2	0.1	-7.0	39.1*	-41.7
CC(=O)c1ccc(S(=O)(=O)N(Cc2ccc(C(=O)NC3CC3)cc2)C2CC2)cc1	30.1*	4.6	15.1	27.1	15.6
Cc1cc(OCC(=O)Nc2c(C)cccc2C)nc(N2CCCCCC2)n1	9.1	-2.1	5.2	30.1*	1.8
CCC(=O)NC1CCN(c2nc3c(s2)c(C)nn3-c2ccc(OC)cc2)CC1	-13.4	-3.0	-5.0	-3.2	-3.5
CC1=C(c2cccc(Cl)c2)S(=O)(=O)N=C1N1CCCN(C(=O)C2CCC2)CC1	-7.1	-1.5	-4.6	-2.5	-14.0
O=C(COc1ccc([N+](=O)[O-])cc1Cl)c1ccc2c(c1)OCCO2	-35.3	-1.0	-3.1	-12.8	-44.2
SMILES	USP30 inh	USP10 block	USP28 block	USP17 block	USP8 block
CCN1CCCC1CNc1nc(-c2ccc(OC)cc2)nc2ccccc12 (configuration not stated)	-18.7	-4.3	-1.4	-14.0	-13.2
CS(=O)(=O)N1CCN(CCc2ccccc2)CC(C(N)=O)C1 (configuration not stated)	x	-2.3	x	-5.2	0.1
COc1ccc(C)cc1NC(=O)CN1C(=O)C2CCCC2=Nc2ccccc21 (configuration not stated)	76.6*	25.3	21.8	81.7*	41.7*
CC(=O)N1CC[C@@]2(C(=O)N3CCCC3)CCN(C(=O)Nc3ccccc3Cl)CC[C@@H]12	1.2	0.2	6.9	-0.6	-21.4
CCNC(=O)c1ccc(N2CCNCC2)c(NS(=O)(=O)c2cc(C)c(C)cc2C)c1	9.6	-2.7	7.2	5.5	46.2*
CC(=O)c1sc(NCc2ccc(C)cc2)nc1C	5.0	2.1	49.6*	-15.1	2.5
